KKLEB cytotox: counter-screen for CF NF-kB inhibitors: cytotoxicity. activity change (cytotoxicity), % at 5 µM. AID 602141. KKLEB CF airway cells viability, ATPlite luminescence, overnight; active compounds read low; cells stimulated with P. aeruginosa culture filtrate. 360,000 tested, 0.36% active;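 active = corrected activity change at or below -50% at 5 µM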
Shn3 3UTR inh: Schnurri-3 reporter inhibition in Clone20 osteoblasts. AID 588674. inhibition, % at 12.5 µM. Clone20 osteoblast Shn3 3'UTR firefly luciferase, 24 h. 360,000 tested, 0.52% active;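 active = mean inhibition of at least 75% with every replicate also reaching 75%; inconclusive = mean inhibition at least 75% but some replicate below; inactive = mean inhibition below 75%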
LMP1 NFkB inh: inhibitors of Epstein-Barr LMP1-induced NF-kappaB reporter; LMP1-induced NF-kappaB luciferase reporter cells, luminescence; inhibition, % at 12.5 µM; 350,000 tested, 0.69% active; in the data active = inhibition above about 41%; inconclusive = no clear call, values can overlap the other calls
Peg3 promoter: Peg3 promoter activity inhibition. AID 588405. inhibition, % at 20 µM. 360,000 tested, 1.7% active. HeLa PEG-Prom luciferase reporter, luminescence, overnight;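 active = inhibition of at least 50% at 20 µM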
CF NFkB block: cystic fibrosis NF-kB activation inhibition. inhibition, % at 5 µM. KKLEB NF-kB-GFP reporter, PAF-induced, GFP fluorescence overnight. 360,000 tested, 0.86% active. AID 588850;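 active = at least 50% inhibition at 5 µM, scaled per plate between neutral and stimulator controls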;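 also: PAF is a Pseudomonas aeruginosa culture filtrate used as stimulus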
MITF TRPM1 inh: inhibitors of MITF-driven TRPM1 promoter in melanoma cells | 330,000 tested, 0.83% active | SK-MEL-5 TRPM1 promoter luciferase, 24 h | inhibition, % at 12.5 µM;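 active = mean inhibition across replicates of 60% or more, whatever share of single replicates reaches that level; inconclusive = some that reach 60%, reason not given; inactive = mean inhibition across replicates below 60%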
Hits are given with their value; i = inactive; ? = inconclusive; nt = no result shown. This is a sample that favours compounds with a hit; in the whole collection about 2.9% have one here.

SMILES	KKLEB cytotox	Shn3 3UTR inh	LMP1 NFkB inh	Peg3 promoter	CF NFkB block	MITF TRPM1 inh
C[C@@H]1CN([C@@H](C)CO)C(=O)c2cc(C#CCN(C)C)cnc2O[C@H]1CN(C)Cc1ccc2c(c1)OCO2	i	i	i	i	i	nt
CCCS(=O)(=O)NC(=O)C1(C)CCN(C(=O)c2cc(-c3cccs3)oc2C)C1 (stereo not drawn)	i	i	nt	i	i	nt
CC(C)OC(=O)N(C)C[C@@H]1OCc2cn(nn2)CCCC(=O)N([C@@H](C)CO)C[C@H]1C	i	i	i	i	i	nt
Clc1ccc(-c2nc3cnccn3c2NC2CCCC2)cc1	i	i	i	i	i	i
COc1ccc([N+](=O)[O-])cc1Nc1c2ccccc2nc2ccccc12	i	i	i	58.2	i	i
C(=C\c1ccc2nncn2c1)/c1ccccc1	i	i	nt	i	i	nt
CC(=O)OCC=C1CCC2C3CCC4=CC(=O)CCC4(C)C3C(O)CC12C (stereo not drawn)	i	i	i	i	i	i
Cn1cccc1-c1cc(C(=O)N2CCc3c([nH]c4ccccc34)C2c2ccccn2)[nH]n1 (stereo not drawn)	i	i	55	i	i	i
CCc1ccc(S(=O)(=O)Nc2ccc(O)c3ccccc23)cc1	i	i	i	i	94	i
Cc1cc(Cl)c(S(=O)(=O)N2CCSCC2)cc1OCC(=O)NC1CCCCC1	i	88	i	i	i	i
O=C(CCl)N(C/C=C/c1ccccc1)c1ccc2c(c1)OCCO2	-99.7	i	i	i	91.9	i
CC(C)C(Cl)=NOC(=O)Nc1ccc(S(N)(=O)=O)cc1	i	95	i	88	i	i
COc1ccc(-c2cc(C(F)(F)F)nc(SCC(=O)Nc3sc4c(c3C#N)CCC4)n2)cc1	-60.8	i	i	i	i	i
Cc1cc(C)cc(C(=O)NCC(=O)OCN2C(=O)c3ccccc3C2=O)c1	i	i	i	51.6	i	i
CC1CN(C=O)CC(C)N1CCN1C(C)CN(C=O)CC1C (stereo not drawn)	i	i	i	i	i	i
COC(=O)c1c(NC(=O)COc2ccc(Cl)cc2)sc2c1CC(C)(C)NC2(C)C	-57	i	i	99	i	82
CCOC(=O)c1cccc(NC(=O)/C=C/c2cccc([N+](=O)[O-])c2)c1	i	i	i	i	i	i
N#CN=CN1CC=C(c2ccc(Cl)cc2)CC1	i	i	i	i	i	nt
Cc1ccc(C(=O)NCC(=O)N(C)Cc2ccc(Cl)cc2Cl)s1	i	i	i	i	i	i
CC(=O)N1CCN(c2ccc(NC(=O)c3ccco3)cc2Cl)CC1	i	i	i	i	i	i
COc1ccc(OC)c(S(=O)(=O)NC(C)CCc2ccccc2)c1 (stereo not drawn)	i	i	51	i	i	i
CC1CCN(S(=O)(=O)c2ccc(C(=O)Nc3ccccc3-c3nc4ccccc4[nH]3)cc2)CC1	i	i	i	i	i	i
O=C(Nc1ccc(S(=O)(=O)N2CCCC2)cc1)c1ccc([N+](=O)[O-])o1	i	91.0	i	97.4	82.6	nt
CC1(C(=O)NS(=O)(=O)c2cccc(Cl)c2)CCN1C(=O)C/C=C/c1ccccc1 (stereo not drawn)	i	i	nt	i	i	nt
NC(=O)Cc1ccc(C(=O)CSc2nnc(-c3ccncc3)n2C2CC2)s1	i	i	i	i	i	i
SMILES	KKLEB cytotox	Shn3 3UTR inh	LMP1 NFkB inh	Peg3 promoter	CF NFkB block	MITF TRPM1 inh
COc1ccc(C(CCN2CCCC(C)C2)c2c(OC)cc(OC)c3c(-c4ccccc4)cc(=O)oc23)cc1 (stereo not drawn)	i	i	i	65	i	i
CCN(CC)c1ccc(/C=N/NC(=O)c2cccc(S(=O)(=O)Nc3ccccc3OC)c2)c(O)c1	i	i	58	i	i	72
O=C(NC1CCCC1)C(c1ccc(Cl)cc1)N(Cc1ccc(F)cc1)C(=O)CCl (stereo not drawn)	i	i	i	i	i	i
O=C(OCc1ccccc1)N1CCC2CC1c1c2cccc1N1CCOCC1 (stereo not drawn)	i	i	nt	i	i	nt
NC(=O)C(NN=C(c1ccccc1)c1ccccc1)c1ccccc1 (stereo not drawn)	i	i	i	i	i	nt
COCCNC(=O)C(=O)c1c(-c2ccccc2)[nH]c2ccccc12	i	i	i	i	i	i
CC(=O)c1ccc(NC(=O)c2ccc(C)c(S(=O)(=O)N3CCOCC3)c2)cc1	i	i	i	i	i	i
CCOC(=O)C1=C(C)N=C2c3ccccc3C(=O)C2C1c1ccc(Cl)cc1 (stereo not drawn)	i	i	i	i	i	i
COc1ccc(-n2c(-c3cc(-c4ccccc4)sc3N)n[nH]c2=S)cc1	i	i	i	87	i	i
C[C@H]1CN([C@@H](C)CO)C(=O)CCCn2nncc2CO[C@H]1CN(C)S(=O)(=O)c1cccs1	i	i	i	i	i	nt
COc1cc2[nH]c(=O)n(CCCCCC(=O)N3CC=C(c4ccccc4)CC3)c(=O)c2cc1OC	i	i	i	70	i	i
CCn1c2ccccc2c2cc(/C=N/NC(=O)c3cc(O)cc(O)c3)ccc21	i	i	66	i	i	i
CC(C)Cc1ccc(CN2CCCC(NC(=O)CCN3CCCCC3=O)C2)cc1 (stereo not drawn)	i	i	i	i	i	i
NCC12CC3CC(C1)CC(c1ccc(Br)cc1)(C3)C2	i	i	i	104	i	i
COc1ccccc1N1CCN(Cc2ccc(O)c3ncccc23)CC1	i	88	73	i	i	88
COC(=O)c1ccccc1NC(=O)C(C)c1ccc([N+](=O)[O-])cc1 (stereo not drawn)	i	i	62.3	i	i	i
COCc1[nH]nc2c1C(c1ccc(OC)c(OC)c1)C(C#N)=C(N)O2 (stereo not drawn)	i	i	i	i	i	i
Cc1cc(C(=O)COC(=O)c2n[nH]c3ccccc23)c(C)n1C	i	i	i	i	i	i
OC(CNCCc1ccc(C(F)(F)F)cc1)COc1ccc2ccccc2c1 (stereo not drawn)	i	i	i	101	i	i
CCN(Cc1ccccc1)C(=O)C1CCN(c2ncnc3c2nc2n3CCCCC2)CC1	i	i	i	i	i	i
Cn1c(=O)c2c(SCC(=O)N3CCCc4ccccc43)nc(C3CC3)nc2n(C)c1=O	i	i	i	52	i	i
Cc1nc2c(o1)C(=O)c1ccccc1C2=Nc1ccccc1	-84.3	94.4	87.3	103.8	88.6	93.7
COc1ccc(S(=O)(=O)N2CCCCC2c2cc(C(=O)Nc3ccc(F)c(Cl)c3)no2)cc1 (stereo not drawn)	i	i	nt	i	i	nt
Cc1ccc(-c2cc3onc(-c4ccccc4)c3c(=O)n2C)cc1	i	i	i	i	i	97
CCCCN(C)C(=O)c1ccc(Nc2nc(C(N)Cc3ccccc3)cs2)nc1 (stereo not drawn)	i	i	nt	i	i	nt
O=C(O)c1cnccn1	i	i	i	i	i	i
CCc1ccc(OCc2n[nH]c(=S)n2C(C)CCCC(C)C)cc1 (stereo not drawn)	i	i	i	111	i	i
